Measured values reported in ChEMBL document CHEMBL1961873, “Compounds: GSK PKIS; Assays: Nanosyn kinase panel” (2012).

What was measured:
[1] = molecular target: High affinity nerve growth factor receptor (Homo sapiens) (UniProt P04629); details: at 1 µM;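 also: each value is the mean percent inhibition of TRKA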
[2] = molecular target: BDNF/NT-3 growth factors receptor (Homo sapiens) (UniProt Q16620); details: at 0.1 µM
[3] = molecular target: BDNF/NT-3 growth factors receptor (Homo sapiens) (UniProt Q16620); details: at 1 µM
[4] = molecular target: NT-3 growth factor receptor (Homo sapiens) (UniProt Q16288); details: at 0.1 µM
Sequence of NT-3 growth factor receptor (Homo sapiens) (Q16288 32-839 limits assumed): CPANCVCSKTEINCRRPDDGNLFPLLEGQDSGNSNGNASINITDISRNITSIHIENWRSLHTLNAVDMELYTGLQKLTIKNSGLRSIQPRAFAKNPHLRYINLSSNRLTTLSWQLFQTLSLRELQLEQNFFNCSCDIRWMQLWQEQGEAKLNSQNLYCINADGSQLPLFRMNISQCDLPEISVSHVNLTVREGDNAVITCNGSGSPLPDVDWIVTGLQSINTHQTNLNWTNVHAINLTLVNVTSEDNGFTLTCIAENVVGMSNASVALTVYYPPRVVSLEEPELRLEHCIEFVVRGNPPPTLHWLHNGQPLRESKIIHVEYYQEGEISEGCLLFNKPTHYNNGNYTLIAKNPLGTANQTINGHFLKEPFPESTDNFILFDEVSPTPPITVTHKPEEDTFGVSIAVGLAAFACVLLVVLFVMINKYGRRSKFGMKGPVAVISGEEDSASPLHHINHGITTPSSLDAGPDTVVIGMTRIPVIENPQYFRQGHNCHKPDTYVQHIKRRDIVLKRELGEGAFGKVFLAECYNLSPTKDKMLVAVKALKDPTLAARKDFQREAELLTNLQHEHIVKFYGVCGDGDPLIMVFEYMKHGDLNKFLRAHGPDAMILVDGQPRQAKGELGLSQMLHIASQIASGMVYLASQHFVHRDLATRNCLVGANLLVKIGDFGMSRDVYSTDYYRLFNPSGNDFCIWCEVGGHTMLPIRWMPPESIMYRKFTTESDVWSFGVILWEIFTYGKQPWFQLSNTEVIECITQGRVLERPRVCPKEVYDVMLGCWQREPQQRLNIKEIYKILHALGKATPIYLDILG

[5] = molecular target: NT-3 growth factor receptor (Homo sapiens) (UniProt Q16288); details: at 1 µM
[6] = molecular target: T1, Tyrosine-protein kinase TXK (Homo sapiens) (UniProt P42681); details: at 0.1 µM
T1 sequence (whole entry): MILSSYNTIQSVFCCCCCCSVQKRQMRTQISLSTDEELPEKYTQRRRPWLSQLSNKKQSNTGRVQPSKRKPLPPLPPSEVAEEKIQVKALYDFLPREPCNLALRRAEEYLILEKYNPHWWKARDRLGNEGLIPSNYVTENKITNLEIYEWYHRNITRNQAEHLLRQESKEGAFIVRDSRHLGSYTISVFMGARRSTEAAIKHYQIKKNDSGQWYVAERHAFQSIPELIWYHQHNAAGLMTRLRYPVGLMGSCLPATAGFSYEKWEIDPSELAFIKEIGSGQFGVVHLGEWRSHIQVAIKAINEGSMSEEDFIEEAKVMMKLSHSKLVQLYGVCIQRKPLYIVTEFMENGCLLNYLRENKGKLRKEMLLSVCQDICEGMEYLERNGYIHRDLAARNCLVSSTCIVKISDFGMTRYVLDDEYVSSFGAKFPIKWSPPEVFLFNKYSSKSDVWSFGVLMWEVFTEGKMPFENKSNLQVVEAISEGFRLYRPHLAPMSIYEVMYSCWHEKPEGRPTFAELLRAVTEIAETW

[7] = molecular target: T1, Tyrosine-protein kinase TXK (Homo sapiens); details: at 1 µM
[8] = molecular target: Non-receptor tyrosine-protein kinase TYK2 (Homo sapiens) (UniProt P29597); details: at 0.1 µM;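 also: each value is a mean of the inhibition readings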
Sequence of Non-receptor tyrosine-protein kinase TYK2 (Homo sapiens) (P29597 whole entry): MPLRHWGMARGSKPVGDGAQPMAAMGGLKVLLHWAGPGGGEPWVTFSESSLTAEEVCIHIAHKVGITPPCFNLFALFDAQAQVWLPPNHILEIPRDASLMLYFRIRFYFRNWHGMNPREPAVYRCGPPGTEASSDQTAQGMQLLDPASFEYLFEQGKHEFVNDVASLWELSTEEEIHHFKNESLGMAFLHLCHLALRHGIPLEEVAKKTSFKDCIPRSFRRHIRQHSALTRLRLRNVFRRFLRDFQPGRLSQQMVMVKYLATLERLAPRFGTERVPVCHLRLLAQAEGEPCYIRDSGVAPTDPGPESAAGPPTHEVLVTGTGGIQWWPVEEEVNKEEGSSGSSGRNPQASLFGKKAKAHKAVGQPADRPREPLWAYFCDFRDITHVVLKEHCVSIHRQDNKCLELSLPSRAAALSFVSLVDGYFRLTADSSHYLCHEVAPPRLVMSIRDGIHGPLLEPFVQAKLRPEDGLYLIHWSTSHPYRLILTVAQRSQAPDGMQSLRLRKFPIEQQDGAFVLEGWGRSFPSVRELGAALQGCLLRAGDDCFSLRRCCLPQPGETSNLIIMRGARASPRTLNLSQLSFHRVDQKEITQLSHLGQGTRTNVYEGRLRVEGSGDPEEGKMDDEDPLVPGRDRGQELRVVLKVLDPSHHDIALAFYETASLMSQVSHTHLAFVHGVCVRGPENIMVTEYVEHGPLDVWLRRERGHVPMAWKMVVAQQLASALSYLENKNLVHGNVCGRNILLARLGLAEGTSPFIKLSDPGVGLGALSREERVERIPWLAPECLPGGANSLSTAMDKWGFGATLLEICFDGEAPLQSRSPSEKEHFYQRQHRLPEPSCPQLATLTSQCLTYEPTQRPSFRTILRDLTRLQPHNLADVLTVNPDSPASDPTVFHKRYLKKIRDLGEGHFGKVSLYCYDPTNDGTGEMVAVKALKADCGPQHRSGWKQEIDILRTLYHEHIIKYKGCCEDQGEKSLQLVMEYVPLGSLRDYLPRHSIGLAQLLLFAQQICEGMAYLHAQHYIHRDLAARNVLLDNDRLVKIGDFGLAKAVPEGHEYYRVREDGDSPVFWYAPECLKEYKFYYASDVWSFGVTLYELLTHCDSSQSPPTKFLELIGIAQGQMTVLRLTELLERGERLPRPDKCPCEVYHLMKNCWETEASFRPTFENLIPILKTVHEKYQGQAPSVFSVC

[9] = molecular target: T2, Dual specificity protein kinase TTK (Homo sapiens) (UniProt P33981); details: at 1 µM;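 also: reported figures are mean TTK inhibition at 1 µM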
T2 sequence (whole entry): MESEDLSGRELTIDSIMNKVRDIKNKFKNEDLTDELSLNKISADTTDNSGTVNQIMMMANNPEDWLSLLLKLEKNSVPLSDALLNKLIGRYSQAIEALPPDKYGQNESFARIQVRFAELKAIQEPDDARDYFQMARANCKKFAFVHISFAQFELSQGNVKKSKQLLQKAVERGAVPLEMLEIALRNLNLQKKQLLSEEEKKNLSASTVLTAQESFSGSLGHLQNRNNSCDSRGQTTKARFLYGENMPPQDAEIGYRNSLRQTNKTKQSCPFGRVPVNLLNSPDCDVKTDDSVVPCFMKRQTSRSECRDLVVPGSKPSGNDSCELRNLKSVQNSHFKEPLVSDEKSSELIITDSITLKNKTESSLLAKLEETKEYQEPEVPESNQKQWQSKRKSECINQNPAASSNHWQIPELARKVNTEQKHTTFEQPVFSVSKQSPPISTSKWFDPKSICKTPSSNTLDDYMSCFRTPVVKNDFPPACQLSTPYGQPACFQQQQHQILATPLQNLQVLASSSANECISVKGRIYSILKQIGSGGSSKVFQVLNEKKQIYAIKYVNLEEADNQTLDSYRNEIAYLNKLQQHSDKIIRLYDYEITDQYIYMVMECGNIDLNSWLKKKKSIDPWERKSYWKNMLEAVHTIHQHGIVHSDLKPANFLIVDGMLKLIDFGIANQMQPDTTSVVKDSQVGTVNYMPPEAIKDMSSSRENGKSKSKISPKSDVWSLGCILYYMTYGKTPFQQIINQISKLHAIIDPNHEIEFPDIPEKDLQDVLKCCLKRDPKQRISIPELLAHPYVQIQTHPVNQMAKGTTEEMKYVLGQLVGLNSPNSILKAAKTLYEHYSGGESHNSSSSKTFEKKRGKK

[10] = molecular target: T3, Aurora kinase A (Homo sapiens) (UniProt O14965); details: at 0.1 µM;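 also: each reported value is a mean percent inhibition of Aurora-A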
T3 sequence (whole entry): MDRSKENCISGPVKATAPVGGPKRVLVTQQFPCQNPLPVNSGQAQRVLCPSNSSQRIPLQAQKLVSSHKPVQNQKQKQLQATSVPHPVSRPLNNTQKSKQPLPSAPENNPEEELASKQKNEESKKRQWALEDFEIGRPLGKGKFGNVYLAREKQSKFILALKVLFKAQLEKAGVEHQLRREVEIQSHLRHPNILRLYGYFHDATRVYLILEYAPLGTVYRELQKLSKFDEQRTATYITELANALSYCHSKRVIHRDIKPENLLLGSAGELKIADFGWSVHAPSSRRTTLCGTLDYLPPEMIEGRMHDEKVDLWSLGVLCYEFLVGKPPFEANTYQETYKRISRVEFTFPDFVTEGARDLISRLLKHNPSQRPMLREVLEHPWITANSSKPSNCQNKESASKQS

Sequence of High affinity nerve growth factor receptor (Homo sapiens) (P04629 33-796 limits assumed): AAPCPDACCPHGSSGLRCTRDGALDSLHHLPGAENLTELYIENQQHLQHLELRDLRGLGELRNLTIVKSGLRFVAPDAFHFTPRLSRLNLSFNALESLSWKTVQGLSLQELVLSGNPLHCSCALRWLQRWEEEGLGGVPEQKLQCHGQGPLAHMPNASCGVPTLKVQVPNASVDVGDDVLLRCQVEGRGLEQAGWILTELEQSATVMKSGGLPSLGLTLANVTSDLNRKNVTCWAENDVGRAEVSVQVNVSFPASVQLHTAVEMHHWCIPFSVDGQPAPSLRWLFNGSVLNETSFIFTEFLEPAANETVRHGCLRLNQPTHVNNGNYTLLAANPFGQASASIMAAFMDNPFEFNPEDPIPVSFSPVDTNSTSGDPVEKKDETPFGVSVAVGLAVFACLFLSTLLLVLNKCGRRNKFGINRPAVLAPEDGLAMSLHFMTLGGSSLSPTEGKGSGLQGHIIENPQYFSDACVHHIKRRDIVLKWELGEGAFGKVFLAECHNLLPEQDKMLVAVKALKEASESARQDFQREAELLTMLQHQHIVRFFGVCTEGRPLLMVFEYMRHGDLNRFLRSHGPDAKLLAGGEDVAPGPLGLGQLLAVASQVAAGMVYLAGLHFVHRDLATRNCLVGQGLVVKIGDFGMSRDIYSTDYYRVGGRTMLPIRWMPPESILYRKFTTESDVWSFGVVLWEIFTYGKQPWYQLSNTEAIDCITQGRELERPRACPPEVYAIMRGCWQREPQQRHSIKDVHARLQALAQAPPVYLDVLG
Sequence of BDNF/NT-3 growth factors receptor (Homo sapiens) (Q16620 32-822 limits assumed): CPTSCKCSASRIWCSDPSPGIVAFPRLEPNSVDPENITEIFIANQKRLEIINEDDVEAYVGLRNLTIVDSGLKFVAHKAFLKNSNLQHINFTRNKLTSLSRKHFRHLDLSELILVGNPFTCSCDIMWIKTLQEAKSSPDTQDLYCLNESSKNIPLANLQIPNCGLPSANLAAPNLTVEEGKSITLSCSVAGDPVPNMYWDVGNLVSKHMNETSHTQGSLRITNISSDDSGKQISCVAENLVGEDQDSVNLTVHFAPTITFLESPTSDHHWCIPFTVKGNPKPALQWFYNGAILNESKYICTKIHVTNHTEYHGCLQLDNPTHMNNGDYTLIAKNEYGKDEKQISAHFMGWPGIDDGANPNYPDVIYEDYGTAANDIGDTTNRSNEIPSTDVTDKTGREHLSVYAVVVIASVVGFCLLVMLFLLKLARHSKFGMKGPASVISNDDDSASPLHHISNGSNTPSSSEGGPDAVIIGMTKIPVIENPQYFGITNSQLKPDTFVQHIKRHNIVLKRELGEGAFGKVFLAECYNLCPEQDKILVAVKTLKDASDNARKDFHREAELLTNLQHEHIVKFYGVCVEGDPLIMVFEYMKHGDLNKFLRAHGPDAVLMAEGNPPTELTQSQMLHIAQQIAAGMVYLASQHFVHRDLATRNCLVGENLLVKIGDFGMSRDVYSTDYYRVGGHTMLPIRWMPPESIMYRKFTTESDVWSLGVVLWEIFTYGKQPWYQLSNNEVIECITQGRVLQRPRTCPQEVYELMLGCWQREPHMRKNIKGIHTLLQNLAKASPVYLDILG

SMILES	inhibition [1]	inhibition [2]	inhibition [3]	inhibition [4]	inhibition [5]	inhibition [6]	inhibition [7]	inhibition [8]	inhibition [9]	inhibition [10]
NS(=O)(=O)c1ccc(-c2ccc3c(NC(=O)C4CC4)n[nH]c3c2)cc1	0.03%	0.8%	5.39%	2.06%	9.04%	3.28%	4.88%	-5.6%	7.86%	3.44%
COc1cc(C=NNc2ncnc3c2cnn3Cc2ccccc2)ccc1O	2.96%	0.74%	23.4%	0.17%	14%	1.55%	19.6%	3.47%	3.09%	2.88%
NS(=O)(=O)c1ccc(N/C=C2\C(=O)Nc3ccc4ncsc4c32)cc1	51.3%	19.1%	65.9%	21.6%	66.9%	-0.44%	10.8%	1.37%	62.4%	30%
Cc1cc(-c2ccco2)cc(C)c1/C=C/c1cncc(-c2nn[nH]n2)c1	-4.92%	-0.9%	4.36%	-0.6%	5.53%	-0.29%	4.01%	0.06%	4.48%	3.01%
CCn1c(-c2nonc2N)nc2c(C#CC(C)(C)O)nc(O[C@@H](CN)c3ccccc3)cc21	0.16%	-1.86%	1.16%	-1.62%	0.7%	2.06%	2.31%	2.96%	8.72%	0.22%
Nc1nonc1-c1nc2cnccc2n1C1CCCCC1	-1.13%	-1.42%	-0.84%	-0.5%	0.67%	-1.24%	-0.03%	4.5%	4.51%	-0.63%
COc1cccc(-n2ncc3c(N/N=C/c4ccncc4)ncnc32)c1	12.8%	7.74%	37.6%	8.44%	36.9%	4.8%	18.6%	-2.74%	18.5%	12.1%
NC(=O)c1sc(-n2cnc3cc(C(F)(F)F)ccc32)cc1OCc1ccccc1Br	-0.05%	3%	1.49%	1.41%	2.25%	1.4%	3.45%	0.53%	3.54%	1.18%
COc1cc2c(cc1Nc1nc(Nc3ccsc3C(N)=O)c3cc[nH]c3n1)N(C(=O)CN(C)C)CCC2	–	-0.6%	3.59%	-1.52%	3.92%	-2.39%	-1.59%	-8.98%	36.4%	2.03%
CCn1c(-c2nonc2N)nc2c(C#CC(C)(C)O)ncc(OC[C@@H]3CCCN3)c21	-3.52%	-0.66%	0.79%	1.15%	-0.37%	-0.98%	1.67%	-0.97%	4.1%	3.07%
CCn1c(-c2nonc2N)nc2c(C#CC(C)(C)O)ncc(OCC3CCNCC3)c21	2.62%	3.08%	1.98%	3.15%	3.69%	-1.16%	-1.53%	-1.24%	11.4%	-1.94%
CCn1c(-c2nonc2N)nc2c(C#CCN)ncc(OCCCN)c21	-4.23%	-0.67%	-1.3%	0.15%	2.14%	-1.46%	-3.71%	5.99%	-3.71%	-1.21%
Fc1ccc(-c2ncn(C3CCNCC3)c2-c2ccnc(Oc3ccccc3)n2)cc1	1.69%	1.68%	2.74%	1.74%	1.25%	-5.33%	-2.78%	-1.8%	6.14%	-3.42%
COc1cccc(COc2cc(-n3cnc4ccccc43)sc2C(N)=O)c1	-7.54%	-0.03%	-0.8%	-2.79%	-1.55%	-1.73%	2.43%	-1.93%	4.76%	2.16%
